Shiga inhibitor – A qHTS for Small Molecule Inhibitors of Shiga Toxin. Vero cells, Shiga toxin protein synthesis inhibition reporter. inhibition, % at 38.7 µM. 290,000 compounds, 9.2% hits; in the data active = inhibition mostly above about 28%, no sharp cut-off; inactive = mostly below about 43%; note: 0% is about no effect
Tb PYK inh – qHTS of Trypanosoma Brucei Inhibitors; AID 624173, 2012; pyruvate kinase (Trypanosoma brucei), Q57TT1; TbPYK enzyme, Kinase-Glo Plus ATP luminescence, 45 min; Potency, µM (doses to about 76.8 µM), inactives show at the top dose activity, negative = inhibition, actives largely listed as inhibitors; 410,000 compounds, 0.12% hits; note: potency is the fitted concentration of half-maximal effect; % is set by controls: 0 for no effect and ±100 for the full control effect; nearly all actives have a fitted effect of over 50% in size
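Luminescence from Kinase-Glo Plus, added after a 45-minute room-temperature reaction, served as the end-point read-out. The enzyme and substrate were preincubated with compound before ADP (130 uM final) initiated turnover. Concentration-effect curves came from normalized qHTS data.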
CHX counter-1 – Cycloheximide Counterscreen for Small Molecule Inhibitors of Shiga Toxin | max response, % | cell reporter, cycloheximide protein synthesis inhibition counterscreen | 300,000 compounds, 12% hits; in the data active = max response mostly above about 13%, no sharp cut-off; inactive = mostly below about 14%; note: read at 38.3 µM for the half of the compounds with a filed dose; 0% is about no effect
FBPA Giardia inh – qHTS Assay for Inhibitors of Fructose-1,6-bisphosphate Aldolase from Giardia Lamblia | A8B2U2 | Potency, µM (highest dose often 59.6 µM), without a hit: top-dose activity, negative = inhibition, hits mostly inhibitors | AID 2451, 2010 | 290,000 compounds, 0.71% hits | purified Giardia FBPA; note: potency is the fitted concentration of half-maximal effect; % is set by controls: 0 for no effect and ±100 for the full control effect; nearly all actives have a fitted effect of over 55% in size
Target sequence (A8B2U2 whole entry, looked up): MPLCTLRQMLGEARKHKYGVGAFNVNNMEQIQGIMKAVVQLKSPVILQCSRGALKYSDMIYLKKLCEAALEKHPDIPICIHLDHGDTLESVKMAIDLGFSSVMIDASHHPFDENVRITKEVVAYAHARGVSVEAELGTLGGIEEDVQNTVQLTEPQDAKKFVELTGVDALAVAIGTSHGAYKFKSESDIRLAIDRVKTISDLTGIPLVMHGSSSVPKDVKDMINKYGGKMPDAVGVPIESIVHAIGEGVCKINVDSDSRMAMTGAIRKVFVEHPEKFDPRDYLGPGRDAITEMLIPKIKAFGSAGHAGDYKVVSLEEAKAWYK
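40 nM FBPA preincubated 10 min at RT with compound (up to 57.5 uM final), then substrate plus GAPDH/TPI/NAD/arsenate coupling and diaphorase/resazurin added. Fluorescence read after 20 min at RT, 525/598 nm.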
LmPK inh – qHTS Assay for Inhibitors of Leishmania Mexicana Pyruvate Kinase (LmPK). 290,000 compounds, 0.37% hits. Q27686. Potency, µM (top dose mostly 57.5 µM), for the others: at the highest dose activity change, negative = inhibition, hits mostly inhibitors. purified LmPK, Kinase-Glo ATP luminescence, 1 h; note: potency is the fitted concentration of half-maximal effect; % is set by controls: 0 for no effect and ±100 for the full control effect
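0.1 nM LmPK, 0.5 mM PEP, 0.1 mM ADP; 50 mM imidazole pH 7.2, 7 mM MgCl2, 50 mM KCl; 1 h RT. Kinase-Glo luminescence readout, normalized to no-enzyme (full inhibition) and uninhibited wells.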
RE007 growth inh – qHTS Assay for Inhibitors of the HIV-1 protein Vpr | S. pombe RE007 Vpr strain, BacTiter-Glo ATP luminescence, 24 h | 360,000 compounds, 0.21% hits | Potency, µM (top dose mostly 92.2 µM), for the others: at the highest dose activity change, negative = less growth, actives largely listed as inhibitors; active = well fitted falling curve with a large enough effect; inconclusive = small, poorly fitted or top-dose-only effect; inactive = no such curve, though single readings can be large or run the other way; note: potency is the fitted concentration of half-maximal effect; % is set by controls: 0 for no effect and ±100 for the full control effect; nearly all actives have a fitted effect of over 50% in size
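Fission yeast RE007 carrying one integrated HIV-1 vpr copy, seeded at OD 0.01 in PMG+AL medium with 23 nL pinned compound. Grown 24 h at 30 degrees; viability read by BacTiter-Glo luminescence after 5 min.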
CHX counter-2 – Cycloheximide Counterscreen for Small Molecule Inhibitors of Shiga Toxin (Confirmatory); Potency, µM (doses to about 38.3 µM), for inactives: at the highest dose activity (activation), actives largely listed as activators; AID 2318, 2010; Cycloheximide counterscreen, protein synthesis reporter, Shiga toxin assay; 510 compounds, 3% hits; shares compounds with Shiga inhibitor; calls by dose curve; note: potency is the fitted concentration of half-maximal effect; 0% is about no effect
* = called active by the depositor; ? = inconclusive; / = no result given; + = active, no number; ! = a repeat was not active; [ ] = dose if it differs, or a comment. Shown is part of a subset that was picked to be rich in hits. Unless noted, calls come from the whole dose curve; as a rule, active = well fitted curve in the direction sought with a large enough effect; inconclusive = small, poorly fitted or top-dose-only effect, or another doubt; inactive = no such curve, though single readings can be large; an effect the other way counts as inactive or inconclusive.

SMILES	Shiga inhibitor	Tb PYK inh	CHX counter-1	FBPA Giardia inh	LmPK inh	RE007 growth inh	CHX counter-2
Cc1nn(-c2ccc(Cl)cc2)c(N)c1C(O)(CSc1nccn1C)C(F)(F)F (configuration not stated)	69*	-10%	13	1%	-1%	-1%	0%
C=CCc1cc(C)ccc1OCC(O)CN1CCN(c2ccccc2)CC1 (configuration not stated)	33*	14%	-2	?	-1%	-11%	0%
CCOc1cc(S(=O)(=O)N2CCN(Cc3ccccc3)CC2)ccc1Br	136*	2%	7	-6%	1%	-18%	0%
COc1ccc(CCNC(=O)c2cc3c(s2)-c2c(C)cccc2OC3)c(OC)c1	/	3%	/	/	/	/	/
O=C(N/N=C/c1ccncc1)c1cccc(N/N=C/c2ccncc2)c1	15	-1%	3	2%	1%	-11%	/
CC(C)c1nnc(NC(=O)CSc2nc3ccccc3s2)s1	50*	-14%	3	6%	4%	-10%	1%
CNS(=O)(=O)c1cccc(C(=O)OCc2cc(=O)oc3c(C)c(O)ccc23)c1	21	2%	2	-6%	2%	1%	/
COc1ccccc1NC(=O)Cn1cc(C(=O)c2ccco2)c2ccccc21	60*	1%	5	0%	0%	7%	2%
Cc1ccsc1C(=O)N1CCc2ccccc2C1	36*	4%	15	/	4%	?	?
COc1cc2c(cc1OC)CN(C(=O)c1cc(S(=O)(=O)N3CCOCC3)c(Cl)cc1Cl)CC2	-2	-1%	3	/	3%	8%	/
Cc1cc(N2CCCCCC2)nc(-c2ccccc2O)n1	59*	3%	4	5%	-5%	-6%	2%
N=c1oc2ccc3ccccc3c2cc1-c1nc(-c2ccccc2)cs1	-2	0%	-2	2%	-1%	1%	/
Cc1ccc(-c2csc(NC(=O)CCCc3cccs3)n2)cc1	2	1%	-1	1%	-1%	18%	/
CCOC(=O)c1c(C)[nH]c(C)c1S(=O)(=O)NCC(=O)Nc1ccc(C)cc1C	/	0%	/	/	/	/	/
CC(C)c1ccccc1NC(=O)c1ccco1	58*	0%	2	-11%	1%	2%	?
Cc1ccc(-n2c(C)c(C)c3c(N)ncnc32)cc1	34*	-19%	2	6%	-2%	-20%	2%
COC(=O)c1sc(NC(=O)COc2cccc(C)c2)nc1C	28*	-3%	-2	-1%	0%	3%	1%
Cc1cc2oc(=O)cc(CN3CCc4ccccc43)c2cc1Cl	-4	-5%	-5	8%	3%	2%	/
N#Cc1cccc(-c2nc(NCc3ccccc3)c3ccccc3n2)c1	/	/	/	1%	/	/	/
O=C(c1ccco1)N1CCN(c2nc(C3CC3)nc3c2nnn3Cc2ccccc2Cl)CC1	+	0%	6	4%	5%	6%	1%
COc1ccc(CNCC(=O)Nc2sccc2C#N)cc1	52*	4%	13	?	-4%	-27%	2%
COCCn1c(=O)c(-c2ccc(F)cc2)nc2cnc(Nc3cccc(OC)c3)nc21	/	/	/	-2%	/	/	/
COc1ccccc1NC(=O)c1ccc(NC(=O)c2ccco2)cc1	43*	5%	6	0%	2%	-3%	3%
COc1ccccc1NC(=O)CSc1nnc(-c2ccco2)n1Cc1ccco1	63*	2%	-4	5%	1%	5%	3%
COc1ccccc1CNC(=O)C(=O)NCC1CCCN1S(=O)(=O)c1cccs1 (configuration not stated)	/	-21%	/	/	/	5%	/
SMILES	Shiga inhibitor	Tb PYK inh	CHX counter-1	FBPA Giardia inh	LmPK inh	RE007 growth inh	CHX counter-2
O=C(NCCC1=CCCCC1)C1CCN(S(=O)(=O)c2cccc3cccnc23)CC1	+	-8%	9	-2%	-1%	-9%	3%
CN(C)CCCN1C(=O)c2oc3ccc(Cl)cc3c(=O)c2C1c1cccnc1 (configuration not stated)	2	7%	5	6%	1%	-4%	/
CC(=O)Nc1ccc2c(c1)CCCC2	20*	2%	-3	-1%	-1%	-23%	0%
Cc1cccc(Cn2cc(SCC(=O)Nc3nccs3)c3ccccc32)c1	23*	-5%	8	-1%	-1%	0%	?
Cc1nn(CC(=O)NCCc2ccc(Cl)cc2)c(=O)c2cc3cc(F)ccc3n12	/	10%	/	/	/	/	/
CC1(C)OC(=O)C(=NNc2ccccc2)C(=O)O1	36*	4%	8	-5%	-5%	-6%	2%
CCCCc1ccc(NS(=O)(=O)N(C)C)cc1	72*	-2%	2	-4%	-7%	3%	3%
Cc1ccc(-c2noc(C(C)NC(=O)c3ccco3)n2)cc1 (configuration not stated)	/	-5%	/	/	/	/	/
CC(C)NC(=O)c1ccc(OC2CSC2)cc1	29*	1%	-3	0%	2%	10%	?
Cc1cc(C)n(C(N)=NC(=O)c2ccccc2)n1	/	-9%	/	/	/	-29%	/
NC(=O)c1nnn(-c2ccccc2)c1N	14	-9%	-2	1%	-6%	6%	/
O=S(=O)(Nc1cccc(-c2cn3c(n2)SCC3)c1)c1cccs1	3	2%	8	-3%	9%	-15%	/
FC(F)(F)c1ccc(-n2ccnc2)nc1	-14	-5%	-3	8%	-4%	0%	/
CC(=O)N1CCc2cc(S(=O)(=O)NC(CC(C)C)C(=O)Nc3ccc4c(c3)OCCO4)ccc21 (configuration not stated)	79*	0%	7	-5%	-3%	-4%	1%
O=C(c1ccc(Cl)s1)N1CCCC1	-9	-13%	16	2%	2%	1%	/
Cc1ccc(-c2csc(NC(=O)c3ccc(C)o3)n2)cc1	71*	-5%	9	-5%	2%	?	1%
O=C(NC1(C(F)(F)F)C(=O)Nc2c1c(=O)[nH]c(=O)n2-c1ccc(Cl)cc1)c1ccccc1F (configuration not stated)	/	2%	/	/	/	/	/
CC(=O)c1ccccc1Oc1ncnc(N)c1[N+](=O)[O-]	29*	4%	2	0%	3%	1%	0%
Cc1ccc(CNC(=O)c2ccc3nc(SCc4ccc(F)cc4)[nH]c3c2)cc1	/	3%	/	/	/	/	/
